Test results published in PubChem BioAssay AID1159580 (chemical genetic matrix, 2015).
In all, about 5,500 compounds went through this assay and about 2,000 (36%) were called active. Inconclusive results (about 18%) are left out. Rule as the data show it: active = normalized growth mostly below about 0.91 (no sharp cut-off); inconclusive = no clear call, values can overlap the other calls; inactive = mostly above about 0.92. Some of the results follow.

Test: chemical genetic growth profiling, strain panel (AID 1159580);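 also: tested at 20 µM; growth read once vehicle control cultures reached saturation at 30 °C; 1 = growth at the plate median or of vehicle wells; lower values mean less growth of the strain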
Details: growth OD
[1] = S. cerevisiae deletion strains, locus YAL013W, strain DEP1, stronger effect = lower value
[2] = S. cerevisiae deletion strains, locus YBR229C, strain ROT2, stronger effect = lower value
[3] = S. cerevisiae deletion strains, locus YDL101C, strain DUN1, stronger effect = lower value
[4] = S. cerevisiae deletion strains, locus YDR150W, strain NUM1, stronger effect = lower value
[5] = S. cerevisiae deletion strains, locus YEL061C, strain CIN8, stronger effect = lower value
[6] = S. cerevisiae deletion strains, locus YGR078C, strain PAC10, stronger effect = lower value
[7] = S. cerevisiae deletion strains, locus YHR030C, strain SLT2, stronger effect = lower value
[8] = S. cerevisiae deletion strains, locus YJR043C, strain POL32, stronger effect = lower value
[9] = S. cerevisiae deletion strains, locus YJR075W, strain HOC1, stronger effect = lower value
[10] = S. cerevisiae deletion strains, locus YKL190W, strain CNB1, stronger effect = lower value
[11] = S. cerevisiae deletion strains, locus YLR039C, strain RIC1, stronger effect = lower value
[12] = S. cerevisiae deletion strains, locus YLR262C, strain YPT6, stronger effect = lower value
[13] = S. cerevisiae deletion strains, locus YMR263W, strain SAP30, stronger effect = lower value
[14] = S. cerevisiae deletion strains, locus YMR307W, strain GAS1, stronger effect = lower value
[15] = S. cerevisiae deletion strains, locus YNL128W, strain TEP1, stronger effect = lower value
[16] = S. cerevisiae deletion strains, locus YNL153C, strain GIM3, stronger effect = lower value
[17] = S. cerevisiae deletion strains, locus YNL322C, strain KRE1, stronger effect = lower value
[18] = S. cerevisiae deletion strains, locus YPL055C, strain LGE1, stronger effect = lower value
[19] = S. cerevisiae deletion strains, locus YPL241C, strain CIN2, stronger effect = lower value
[20] = S. cerevisiae strains, strain wild type, stronger effect = lower value
[21] = S. cerevisiae deletion strains, locus YAL040C, strain CLN3, stronger effect = lower value
[22] = S. cerevisiae deletion strains, locus YCL061C, strain MRC1 (second series), stronger effect = lower value
[23] = S. cerevisiae deletion strains, locus YDR363W, strain ESC2, stronger effect = lower value
[24] = S. cerevisiae deletion strains, locus YER002W, strain NOP16, stronger effect = lower value
[25] = S. cerevisiae deletion strains, locus YNL175C, strain NOP13, stronger effect = lower value
[26] = S. cerevisiae deletion strains, locus YNL197C, strain WHI3, stronger effect = lower value
[27] = S. cerevisiae deletion strains, locus YNL224C, strain SQS1, stronger effect = lower value
[28] = S. cerevisiae deletion strains, locus YOR083W, strain WHI5 (second series), stronger effect = lower value

Measured: normalized growth

C[C@]12CCC3C(CC[C@H]4C[C@@H](O)CC[C@]34C)C1CC[C@@H]2O (some centres undefined)
active: S. cerevisiae deletion strains, locus YGR252W, strain gcn5, stronger effect = lower value 0.764 | S. cerevisiae deletion strains, locus YKL009W, strain mrt4, stronger effect = lower value 0.793 | [11] 0.644 | [12] 0.507 | S. cerevisiae deletion strains, locus YNL298W, strain CLA4, stronger effect = lower value 0.895 | S. cerevisiae deletion strains, locus YNR052C, strain pop2, stronger effect = lower value 0.88 | S. cerevisiae deletion strains, locus YOR184W, strain ser1, stronger effect = lower value 0.836
inactive: [1] 1 | S. cerevisiae deletion strains, locus YBR021W, strain FUR4, stronger effect = lower value 1.01 | [2] 1.03 | S. cerevisiae deletion strains, locus YCL029C, strain bik1, stronger effect = lower value 0.968 | S. cerevisiae deletion strains, locus YDL035C, strain GPR1, stronger effect = lower value 0.864 | S. cerevisiae deletion strains, locus YDL074C, strain BRE1, stronger effect = lower value 0.991 | [3] 1.01 | S. cerevisiae deletion strains, locus YDL134C, strain PPH21, stronger effect = lower value 1.02 | S. cerevisiae deletion strains, locus YDL185W, strain tfp1, stronger effect = lower value 0.988 | S. cerevisiae deletion strains, locus YDL192W, strain arf1, stronger effect = lower value 0.996 | S. cerevisiae deletion strains, locus YDR101C, strain arx1, stronger effect = lower value 1.01 | [4] 1.02 | S. cerevisiae deletion strains, locus YDR162C, strain NBP2, stronger effect = lower value 0.958 | S. cerevisiae deletion strains, locus YDR318W, strain mcm21, stronger effect = lower value 0.972 | S. cerevisiae deletion strains, locus YDR388W, stronger effect = lower value 1.03 | S. cerevisiae deletion strains, locus YDR502C, strain sam2, stronger effect = lower value 1.01 | [5] 1.03 | S. cerevisiae deletion strains, locus YER110C, stronger effect = lower value 1.01 | S. cerevisiae deletion strains, locus YER155C, strain BEM2, stronger effect = lower value 1.04 | S. cerevisiae deletion strains, locus YER167W, strain BCK2, stronger effect = lower value 0.986 | S. cerevisiae deletion strains, locus YGL078C, strain dbp3, stronger effect = lower value 0.973 | S. cerevisiae deletion strains, locus YGL086W, strain mad1, stronger effect = lower value 0.954 | S. cerevisiae deletion strains, locus YGL248W, strain PDE1, stronger effect = lower value 1.02 | [6] 1 | S. cerevisiae deletion strains, locus YGR135W, strain pre9, stronger effect = lower value 0.973 | S. cerevisiae deletion strains, locus YGR229C, strain SMI1, stronger effect = lower value 1.02 | [7] 1.04 | S. cerevisiae deletion strains, locus YHR079C, strain IRE1 (second series), stronger effect = lower value 0.993 | S. cerevisiae deletion strains, locus YHR094C, strain hxt1, stronger effect = lower value 1.02 | S. cerevisiae deletion strains, locus YHR129C, strain ARP1, stronger effect = lower value 1.03 | S. cerevisiae deletion strains, locus YHR200W, strain rpn10, stronger effect = lower value 0.985 | S. cerevisiae deletion strains, locus YIL066C, strain RNR3, stronger effect = lower value 0.953 | S. cerevisiae deletion strains, locus YIL073C, strain SPO22, stronger effect = lower value 0.91 | S. cerevisiae deletion strains, locus YIL125W, strain kgd1, stronger effect = lower value 1.02 | S. cerevisiae deletion strains, locus YIR030C, strain dcg1, stronger effect = lower value 1.03 | S. cerevisiae deletion strains, locus YJL095W, strain BCK1, stronger effect = lower value 1.01 | S. cerevisiae deletion strains, locus YJL134W, strain LCB3, stronger effect = lower value 1.02 | S. cerevisiae deletion strains, locus YJL168C, strain set2, stronger effect = lower value 1.03 | S. cerevisiae deletion strains, locus YJL187C, strain SWE1 (second series), stronger effect = lower value 1 | [8] 0.965 | [9] 1.04 | S. cerevisiae deletion strains, locus YKL068W, stronger effect = lower value 1.02 | S. cerevisiae deletion strains, locus YKL085W, strain MDH1 (second series), stronger effect = lower value 1.02 | S. cerevisiae deletion strains, locus YKL085W, strain MDH1, stronger effect = lower value 1.02 | [10] 1.02 | S. cerevisiae deletion strains, locus YKR001C, strain vps1, stronger effect = lower value 0.964 | S. cerevisiae deletion strains, locus YLR058C, strain SHM2, stronger effect = lower value 1.02 | S. cerevisiae deletion strains, locus YLR102C, strain apc9, stronger effect = lower value 1.02 | S. cerevisiae deletion strains, locus YLR268W, strain sec22, stronger effect = lower value 0.997 | S. cerevisiae deletion strains, locus YLR330W, strain CHS5, stronger effect = lower value 1.03 | S. cerevisiae deletion strains, locus YLR342W, strain FKS1 (second series), stronger effect = lower value 0.87 | S. cerevisiae deletion strains, locus YLR371W, strain rom2, stronger effect = lower value 0.994 | S. cerevisiae deletion strains, locus YLR418C, strain cdc73, stronger effect = lower value 1.13 | S. cerevisiae deletion strains, locus YML016C, strain PPZ1, stronger effect = lower value 1.03 | S. cerevisiae deletion strains, locus YML032C, strain rad52, stronger effect = lower value 0.931 | S. cerevisiae deletion strains, locus YML124C, strain tub3, stronger effect = lower value 1.03 | S. cerevisiae deletion strains, locus YMR078C, strain ctf18, stronger effect = lower value 1.03 | S. cerevisiae deletion strains, locus YMR223W, strain ubp8, stronger effect = lower value 0.953 | [13] 1.01 | [14] 1.02 | S. cerevisiae deletion strains, locus YNL067W, strain RPL9B, stronger effect = lower value 0.938 | [15] 1.01 | [16] 1.03 | S. cerevisiae deletion strains, locus YNL233W, strain BNI4, stronger effect = lower value 1.02 | S. cerevisiae deletion strains, locus YNL250W, strain rad50, stronger effect = lower value 0.968 | S. cerevisiae deletion strains, locus YNL271C, strain bni1, stronger effect = lower value 1 | S. cerevisiae deletion strains, locus YNL307C, strain MCK1, stronger effect = lower value 0.954 | [17] 1.03 | S. cerevisiae deletion strains, locus YOL006C, strain TOP1, stronger effect = lower value 1.07 | S. cerevisiae deletion strains, locus YOL012C, strain htz1 1.81 | S. cerevisiae deletion strains, locus YOL147C, strain pex11, stronger effect = lower value 1.04 | S. cerevisiae deletion strains, locus YOR061W, strain CKA2, stronger effect = lower value 0.99 | S. cerevisiae deletion strains, locus YOR069W, strain VPS5, stronger effect = lower value 1.02 | S. cerevisiae deletion strains, locus YOR136W, strain idh2, stronger effect = lower value 1.02 | S. cerevisiae deletion strains, locus YOR144C, strain elg1, stronger effect = lower value 1.01 | S. cerevisiae deletion strains, locus YOR316C, strain cot1, stronger effect = lower value 1.03 | [18] 1.01 | [19] 1.02 | S. cerevisiae deletion strains, locus YPR119W, strain clb2, stronger effect = lower value 1.04 | S. cerevisiae deletion strains, locus YPR141C, strain kar3, stronger effect = lower value 1.04 | S. cerevisiae deletion strains, locus YPR163C, strain tif3, stronger effect = lower value 1.01 | S. cerevisiae deletion strains, locus YPR167C, strain met16, stronger effect = lower value 1.02 | S. cerevisiae deletion strains, strain wtn01, stronger effect = lower value 0.989 | [20] 0.99

C[C@]12CCC3C(CC[C@H]4C[C@H](O)CC[C@]34C)C1CC[C@@H]2C(=O)CO (some centres undefined)
inactive: [1] 1.02 | [21] 1.08 | [22] 1.01 | [4] 1.03 | [23] 1.02 | [24] 1.02 | [9] 1.06 | [14] 0.939 | [15] 1.02 | [25] 1.04 | [26] 1.02 | [27] 0.995 | [28] 1.01 | [18] 1.03 | [19] 1.03

CC12CCC3C(CC[C@H]4CC5(CCC34C)OCCO5)C1CCC2O (some centres undefined)
inactive: [1] 0.988 | [2] 1.01 | [3] 0.976 | [4] 0.912 | [5] 0.999 | [6] 0.968 | [7] 0.969 | S. cerevisiae deletion strains, locus YHR087W, strain rtc3, stronger effect = lower value 1.02 | [9] 1 | [10] 1.03 | S. cerevisiae deletion strains, locus YLR058C, strain SHM2 (second series), stronger effect = lower value 1.04 | S. cerevisiae deletion strains, locus YLR085C, strain ARP6, stronger effect = lower value 1.03 | S. cerevisiae deletion strains, locus YML094W, strain GIM5, stronger effect = lower value 0.98 | S. cerevisiae deletion strains, locus YMR219W, strain ESC1, stronger effect = lower value 1 | [13] 0.992 | [14] 1.05 | S. cerevisiae deletion strains, locus YNL298W, strain CLA4 (second series), stronger effect = lower value 0.945 | S. cerevisiae deletion strains, locus YNR030W, strain Alg12, stronger effect = lower value 0.963 | [18] 0.98 | [19] 0.962 | S. cerevisiae deletion strains, locus YPR135W, strain CTF4, stronger effect = lower value 0.832 | [20] 1.02
active: S. cerevisiae deletion strains, locus YCL061C, strain MRC1, stronger effect = lower value 0.87 | S. cerevisiae deletion strains, locus YJL187C, strain SWE1, stronger effect = lower value 0.92 | [8] 0.877 | [11] 0.74 | [12] 0.625 | [16] 0.905 | [17] 1.08 [resistant]

CC(=O)[C@H]1CCC2C3CC[C@H]4C[C@H](O)CC[C@]4(C)C3CC[C@@]21C (some centres undefined)
inactive: [1] 1.01 | [21] 0.979 | [22] 1 | [23] 1.04 | [24] 1 | [6] 1.01 | [14] 0.935 | [15] 1.01 | [16] 0.944 | [25] 0.993 | [26] 1.01 | [27] 1 | [28] 1 | [18] 0.98
